From PubChem BioAssay (NCI)
Compounds without any hit were thinned out: in the full panel of roughly 83,000, 20% have a hit.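 Step 1: grow cells in 96-well plates. Step 2: add test compound at a single concentration. Step 3: incubate 48 h. Step 4: record percent growth.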 Values without a mark were called inactive. Calls of active or inactive are those of the source. How the source made its calls: active means growth percent below 10; inactive means the rest.

Tested on: NCI-H522 lung
Assay: NCI-60 one-dose screen, 48 h (100 = growth as untreated, 0 = no growth, -100 = all killed)
Settings: 10 µM unless noted

Row | Structure (SMILES) | growth
1 | O=C(NCCNc1nccc(-c2c(-c3cccc(F)c3)nc3sccn23)n1)c1ccc(Cl)cc1 | 68.4%
2 | O=C(CCN1CCCC1)Nc1ccc2c(NCCCc3ccccc3)c3ccccc3nc2c1 | -49.9% (active)
3 | N#CC1=C(/N=C/c2ccccc2)Oc2c(ccc3ccccc23)C1c1ccc([N+](=O)[O-])cc1 (centres undefined) | 86.2%
4 | Brc1ccc(Nc2csc(-c3ccccn3)n2)cc1 | 78.9%
5 | COc1cc(/C(C)=C(\c2ccc(Cl)cc2)c2ccc(OCCN3CCCC3)cc2)ccc1F | 80%
6 | CC(=O)N1c2ccccc2NC2=C(C(=O)NC2(C)C)C1c1ccco1 (centres undefined) | 75.7%
7 | CCOC(=O)CSc1nc2ccccc2c(=O)n1Cc1ccc(S(N)(=O)=O)cc1 | 91.3%
8 | CCCCOc1ccc(/C(C)=N/Nc2cc(C)nc3ccc(Br)cc23)cc1 | 96.9%
9 | COc1cc2c(c(O)c1Cl)C(=O)c1c(O)cc(C[C@H](C)O)cc1[C@H]2[C@H]1c2cc(C[C@H](C)O)cc(O)c2C(=O)c2c1cc(OC)c(Cl)c2O | 5.59% (active)
10 | O=C(c1ccccc1)N1N=C(c2ccc(-n3ccc(C(F)(F)F)n3)c(F)c2)CC1c1ccc[nH]1 (centres undefined) | 89.9%
11 | O=C(Nc1ccc(-c2ccc3c(c2)NC(=O)/C3=C\c2ccc[nH]2)cc1)NC1CC1 | 89.6%
12 | O=c1ccc(-c2nc(N3CCOCC3)c3ccccc3n2)c[nH]1 | 98.9%
13 | COc1cc(/C=C\C(=O)O)ccc1OCc1ccccc1 | 83.6%
14 | COc1ccc(C(C)=O)c(OC)c1 | 89.9%
